# Source: PubChem BioAssay
# Most compounds without a hit are left out; they make up all but 2.8% or so of the library.
# EBV LMP1 NFkB: EBV LMP1-driven NF-kappaB luciferase reporter inhibitors, primary screen, cell-based, luminescence, single point | LMP1-induced NF-kappaB luciferase reporter cells | inhibition, % at 12.5 µM | hit rate 0.69% among 350,000; in the data active means inhibition above about 41%;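 further: 0% = neutral control wells and 100% = reference inhibitor control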
# HIF-2a inh: HIF-2a reporter inhibitors, primary screen, luminescence, 786-0 RCC cells. 786-0 RCC cells HIF-2a reporter, luciferase luminescence, overnight. hit rate 0.72% among 360,000. inhibition, % at 18.8 µM;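 active means inhibition of the luminescence signal of 40% or more relative to plate controls, in a single-dose primary screen at 18.75 µM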
# Shn3 3UTR inh: reduction of Shn3 3'UTR firefly luciferase signal, primary screen, Schnurri-3 inhibitor project, cell-based, Clone20 osteoblasts, set 2; inhibition, % at 12.5 µM; hit rate 0.52% among 360,000; Clone20 osteoblast Shn3 3'UTR firefly luciferase, 24 h;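 active means mean inhibition of at least 75% with every replicate also reaching 75%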;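 further: 0% = median of neutral control wells and 100% = pilot-screen positive control compound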
# PAX8 reporter: inhibitors of PAX8-driven TPO luciferase reporter, primary screen, RMG-I cells, single concentration; AID 652154, 2013; hit rate 1.2% among 360,000; SteadyGlo, 24 h; inhibition, % at 12.6 µM;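 active means mean replicate inhibition at least 60% with every replicate also reaching 60%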;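 further: luciferase light reporting Pax8 driven TPO promoter activity; plate controls were median of neutral control wells for no effect and mitoxantrone controls for full effect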
# TRPM1 prom inh: inhibitors of MITF-dependent TRPM1 promoter reporter, primary screen, cell-based, SK-MEL-5, single point, luciferase. hit rate 0.83% among 330,000. inhibition, % at 12.5 µM. SK-MEL-5 TRPM1 promoter luciferase, 24 h;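 active means mean inhibition across replicates of 60% or more, whatever share of single replicates reaches that level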
# Peg3 prom inh: Peg3 promoter-driven luciferase inhibitors, primary screen, cell-based, HeLa, luciferase luminescence; HeLa PEG-Prom luciferase reporter, overnight; inhibition, % at 20 µM; hit rate 1.7% among 360,000; AID 588405, 2011;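 active means inhibition of at least 50% at 20 µM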
# An asterisk follows results filed as active; nt = no result given; ! = a repeat was not active.
SMILES,EBV LMP1 NFkB,HIF-2a inh,Shn3 3UTR inh,PAX8 reporter,TRPM1 prom inh,Peg3 prom inh
Cc1ccc(NC(=O)CO/N=C(\N)c2ccccc2)cc1C,-7.9,-11.1,88.7*,-6.6,-7.9,-12.4
COc1ccc(/C=C/C(=O)c2ccc(C(=O)/C=C/c3ccc(OC)c(OC)c3)cc2)cc1OC,20.3,32.8,87.3*,24.6,15.2,43.8
C[C@H](CO)N1C[C@H](C)[C@H](CN(C)Cc2ccncc2)Oc2ccc(N(C)C)cc2CC1=O,nt,nt,nt,-5.9,nt,nt
CNC[C@@H]1Oc2ccc(N(C)C)cc2C(=O)N([C@H](C)CO)C[C@@H]1C,nt,nt,nt,14.3,nt,nt
CCOc1ccc(-c2c(C(=O)N/N=C/c3ccc(O)cc3)nnn2-c2nonc2N)cc1,-8.8,6.6,5.7,7.5,4.7,3.7
NC(=O)[C@@H]1[C@H]2C(=O)O[C@H](c3ccccc3)[C@H](c3ccccc3)N2[C@H](c2ccccc2OCCO)[C@@]12C(=O)Nc1ccc(C#CCCO)cc12,nt,nt,nt,-9.7,nt,nt
C[C@H](CO)N1C[C@H](C)[C@H](CN(C)C(=O)Cc2ccccc2)OCCCC[C@H](C)Oc2ccc(NS(=O)(=O)c3ccc(Cl)cc3)cc2C1=O,nt,nt,nt,67.4*,nt,nt
Cc1noc(C)c1NC(=O)Nc1ccc2c(c1)CC(=O)N([C@@H](C)CO)C[C@@H](C)[C@@H](CN(C)Cc1ccccc1)O2,nt,nt,nt,-0.4,nt,nt
COC(=O)C[C@H]1CC[C@H]2[C@@H](COc3ccc(NC(=O)Nc4cccc(C)c4)cc3C(=O)N2C)O1,nt,nt,nt,19.4,nt,nt
C[C@@H]1CN([C@@H](C)CO)C(=O)Cc2cc(NC(=O)Nc3ccc4c(c3)OCO4)ccc2O[C@H]1CN(C)C(=O)Nc1ccc(F)cc1,nt,nt,nt,-21.2,nt,nt
CCCC(=O)Nc1ccc2c(c1)C(=O)N(C)[C@H]1CC[C@H](CC(=O)NC3CCCC3)O[C@@H]1CO2,nt,nt,nt,-12.5,nt,nt
C[C@@H]1CCCCO[C@@H](CN(C)CC2CCCCC2)[C@@H](C)CN([C@H](C)CO)C(=O)c2cc(NS(=O)(=O)c3ccc(Cl)cc3)ccc2O1,-13.6,-42.8,41.6,23.3,nt,90.0*
C[C@@H]1CCCCO[C@H](CN(C)Cc2ccc(C(F)(F)F)cc2)[C@H](C)CN([C@H](C)CO)C(=O)c2cc(NS(=O)(=O)c3ccccc3)ccc2O1,nt,nt,nt,88.8*,nt,nt
Cc1ccc(S(=O)(=O)N2CCN(c3ncnc4sccc34)CC2)cc1C,17.6,28.9,88.2*,28.7,43.8,31.9
COc1ccc2nc(C)cc(SCC(=O)NNC(=O)COc3ccccc3)c2c1,2.6,18.2,18.4,nt,-0.7,2.8
c1ccc(CCNc2ccnc3cc4ccccc4cc23)cc1,-59.5,-2.8,94.1*,50.5,102.6*,105.6*
C[C@H]1CCCCO[C@H](CN(C)Cc2ccccc2)[C@@H](C)CN([C@@H](C)CO)C(=O)c2cc(NS(=O)(=O)c3ccccc3)ccc2O1,nt,nt,nt,0.5,nt,nt
Nc1c(S(=O)(=O)c2cccs2)c2nc3ccccc3nc2n1/N=C/c1cccc(O)c1,-3.1,40.0*,78.9,nt,20.6,91.8*
CC(=O)N(C)C[C@H]1Oc2ncc(-c3ccc(C(=O)N(C)C)cc3)cc2C(=O)N([C@H](C)CO)C[C@@H]1C,nt,nt,nt,-12.4,nt,nt
C[C@H](CO)N1C[C@H](C)[C@H](CN(C)Cc2ccc(Cl)c(Cl)c2)OCCCC[C@H](C)Oc2ccc(NC(=O)Nc3ccc(F)cc3)cc2C1=O,nt,nt,nt,64.4*,nt,nt
CO[C@H]1CN(C)C(=O)c2cc(NC(=O)C3CCOCC3)ccc2OC[C@@H](C)NC[C@@H]1C,nt,nt,nt,-6.9,nt,nt
CCOC(=O)C1=C(O)c2ccccc2C(=O)/C1=C\c1ccc(C)cc1,-3.4,-63.5,58.7,nt,49.7,75.2*
CCCN1C(=O)/C(=C/c2ccc3c(c2)OCO3)NC1=S,5.8,-4.5,-1.2,6.0,13.6,-110.7
COc1cc(OC)cc(-c2sc3ccc(OC)cc3c2-c2ccc(OCCN3CCCCC3)cc2)c1,6.3,-22.6,13.8,nt,-5.4,90.4*
CCOc1cccc(/C=N/NC(=O)c2cc(C3CC3)[nH]n2)c1O,-3.9,-23.8,94.5*,36.2,61.4*,35.1
SMILES,EBV LMP1 NFkB,HIF-2a inh,Shn3 3UTR inh,PAX8 reporter,TRPM1 prom inh,Peg3 prom inh
CS(=O)(=O)c1ccc(C(=O)OCC(=O)Nc2cccnc2Cl)cc1[N+](=O)[O-],1.9,-0.5,94.4*,nt,27.3,24.0
CC(=O)N1[C@H](CO)[C@H](c2ccccc2)[C@@H]1CN(CC(C)C)C(=O)c1ccccn1,nt,nt,nt,0.0,nt,nt
COC(=O)C[C@@H]1CC[C@H]2[C@@H](COc3ccc(NC(=O)c4cccc(OC)c4)cc3C(=O)N2C)O1,nt,nt,nt,3.9,nt,nt
CCCCCc1cc(=O)oc2c(C(CCN3CCCCC3)c3ccc4c(c3)OCO4)c(OC)cc(OC)c12 (centres undefined),-11.1,12.9,-16.3,87.6*,84.3*,96.4*
C[C@@H]1CN([C@H](C)CO)C(=O)c2cc(NC(=O)c3ccncc3)ccc2O[C@@H](C)CCCCO[C@H]1CN(C)Cc1ccc(C(F)(F)F)cc1,nt,nt,nt,82.5*,nt,nt
COc1ccccc1S(=O)(=O)N1CC[C@@H]2[C@H](CO)Nc3ccc(-c4cccc(C#N)c4)cc3[C@@H]21,nt,nt,nt,-3.0,nt,nt
Cc1c(Cl)cccc1NC(=O)CC(C(=O)O)C1CCCO1 (centres undefined),-4.9,18.5,4.5,-4.7,0.9,7.0
COc1ccccc1/C=C/C=C1\Oc2c(ccc(O)c2CN(C)C)C1=O,-14.3,-53.2,-2.0,-5.5,13.2,-31.1
CN(C)CCCNC(=O)CC1C[C@H](C(=O)N2CCCCC2)[C@@]2(CCc3ccccc3)c3[nH]c4ccccc4c3CCN2C1=O (some centres undefined),1.0,-13.1,-14.4,2.6,59.9,92.7*
O=C(c1ccc(S(=O)(=O)c2ccccc2Cl)c([N+](=O)[O-])c1)N1CCN(Cc2ccccc2)CC1,24.0,12.9,82.9,24.5,76.1*,26.6
Cc1noc(C)c1NC(=O)N(C)C[C@H]1Oc2ccc(NC(=O)Nc3cccc4ccccc34)cc2CC(=O)N([C@H](C)CO)C[C@@H]1C,nt,nt,nt,16.1,nt,nt
C=CCN(Cc1ccccc1)C(=O)[C@@H]1N(C(C)(C)C)C(=O)[C@H]2[C@H](C(=O)O)[C@@H]3C=C[C@]12O3,nt,nt,nt,-2.5,nt,nt
NC(=S)NN=Cc1cc(-c2cccc(N)c2)ccn1,20.7,-75.1,76.0,94.1*,nt,25.4
COc1ccc(/C=C2\C(=O)ON=C2c2ccccc2)cc1,-4.0,27.3,51.7,-58.8,21.0,18.9
Cc1cc(C)cc(CC2CC(=O)N(c3cc(C)ccc3C)C2=O)c1 (centres undefined),1.9,1.1,16.8,4.4,4.2,4.0
